# According to PubChem BioAssay:
# Results filed as inconclusive are left out. Unmarked numbers belong to inactive results. Calls of active or inactive are those of the source. Rule as the data show it: active = fluorescence slope change above about 50%; inconclusive = mostly about 31% to 49%; inactive = weaker than that.
# Target: ATP-dependent translocase ABCB1 (Homo sapiens) (UniProt P08183)
# Assay: MDR1 (ABCB1) efflux transporter inhibition, cell-based (AID 377)
# Details: MDR1-expressing cells, fluorescent substrate accumulation slope; active compounds read high; concentration not given here
# ATP-dependent translocase ABCB1 (Homo sapiens), sequence (P08183 whole entry, looked up): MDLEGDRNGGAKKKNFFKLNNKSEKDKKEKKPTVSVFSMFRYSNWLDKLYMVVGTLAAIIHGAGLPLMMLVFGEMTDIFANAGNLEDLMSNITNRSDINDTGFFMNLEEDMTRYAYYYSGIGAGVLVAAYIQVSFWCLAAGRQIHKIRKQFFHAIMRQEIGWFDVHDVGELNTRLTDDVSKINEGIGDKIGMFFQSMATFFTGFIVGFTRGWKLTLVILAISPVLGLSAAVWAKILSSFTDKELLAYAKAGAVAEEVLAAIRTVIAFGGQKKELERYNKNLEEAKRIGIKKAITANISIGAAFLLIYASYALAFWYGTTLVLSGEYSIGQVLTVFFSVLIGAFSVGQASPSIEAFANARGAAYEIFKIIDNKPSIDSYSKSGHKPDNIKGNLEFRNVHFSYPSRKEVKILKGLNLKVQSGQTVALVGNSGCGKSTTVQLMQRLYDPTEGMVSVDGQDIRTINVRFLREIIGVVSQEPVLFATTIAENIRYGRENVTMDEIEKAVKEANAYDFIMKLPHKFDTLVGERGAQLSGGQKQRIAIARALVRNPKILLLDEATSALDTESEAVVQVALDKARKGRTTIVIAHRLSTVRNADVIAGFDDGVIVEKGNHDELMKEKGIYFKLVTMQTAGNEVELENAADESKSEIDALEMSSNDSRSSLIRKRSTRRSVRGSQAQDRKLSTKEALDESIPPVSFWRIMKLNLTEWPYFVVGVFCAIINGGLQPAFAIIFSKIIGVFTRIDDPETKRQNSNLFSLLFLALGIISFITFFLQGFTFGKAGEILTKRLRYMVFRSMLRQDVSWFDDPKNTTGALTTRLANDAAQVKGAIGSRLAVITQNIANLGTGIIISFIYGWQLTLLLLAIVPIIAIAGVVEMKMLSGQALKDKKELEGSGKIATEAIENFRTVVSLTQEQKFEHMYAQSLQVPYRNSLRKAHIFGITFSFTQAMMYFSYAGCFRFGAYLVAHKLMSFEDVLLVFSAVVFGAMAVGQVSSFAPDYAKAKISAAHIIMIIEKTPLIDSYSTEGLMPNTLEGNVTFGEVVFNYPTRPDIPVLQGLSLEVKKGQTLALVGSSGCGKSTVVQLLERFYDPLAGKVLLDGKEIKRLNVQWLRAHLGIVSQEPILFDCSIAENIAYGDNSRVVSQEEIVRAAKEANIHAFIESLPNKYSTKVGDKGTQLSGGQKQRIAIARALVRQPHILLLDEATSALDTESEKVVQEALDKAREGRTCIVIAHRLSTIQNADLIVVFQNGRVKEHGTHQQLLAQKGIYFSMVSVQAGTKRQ
row,SMILES,fluorescence slope change
1,CCN(CC)Cc1cc(Nc2ccnc3cc(Cl)ccc23)ccc1O,54.8% (active)
2,CCN(CCCc1ccccc1)CCCc1ccccc1,72.6% (active)
3,CCOC(=O)n1ccn(C)c1=S,99.3% (active)
4,CC[C@]12CCCN3CCc4c(n(c5ccccc45)[C@@](O)(C(=O)OC)C1)[C@@H]32,8.1%
5,NC(N)=N/N=C/c1c(Cl)cccc1Cl,70.4% (active)
6,COc1cc2c3cc1Oc1cc(ccc1O)C[C@@H]1c4c(cc(OC)c(O)c4Oc4ccc(cc4)C[C@@H]3N(C)CC2)CC[N+]1(C)C,8.4%
7,Nc1ncnc2c1ncn2[C@@H]1O[C@H](COP(=O)(O)O)[C@@H](O)[C@H]1O,73% (active)
8,COC(=O)[C@@H]1[C@H]2C[C@H]3c4[nH]c5ccccc5c4CCN3C[C@@H]2CC[C@@H]1O,52.6% (active)
9,CC(=O)OCC(=O)[C@@]1(O)[C@H](C)C[C@H]2[C@@H]3CCC4=CC(=O)C=C[C@]4(C)[C@@]3(F)[C@@H](O)C[C@@]21C,109% (active)
10,C[C@@H]1C[C@H]2[C@@H]3C[C@H](F)C4=CC(=O)C=C[C@]4(C)[C@@]3(F)[C@@H](O)C[C@]2(C)[C@@]1(O)C(=O)CO,57.3% (active)
11,Oc1cc(O)c2c(c1)O[C@H](c1ccc(O)c(O)c1)[C@H](O)C2,-0.6%
12,CN1CCN(C(c2ccccc2)c2ccccc2)CC1,59.4% (active)
13,COc1ccc2nc(S(=O)Cc3ncc(C)c(OC)c3C)[nH]c2c1 (stereo unspecified),50.5% (active)
14,CN1C(C)(C)CCCC1(C)C,17%
15,CCOC(=O)OC(C)OC(=O)[C@@H]1N2C(=O)[C@@H](NC(=O)[C@H](N)c3ccccc3)[C@H]2SC1(C)C (stereo partly specified),97.9% (active)
16,NC(N)=NC(=O)Cc1c(Cl)cccc1Cl,82% (active)
17,CCc1oc2ccccc2c1C(=O)c1cc(Br)c(O)c(Br)c1,56.7% (active)
18,CN1CCC(=C2c3ccccc3C=Cc3ccccc32)CC1,178% (active)

row,SMILES,fluorescence slope change
1,COc1cc(C(=O)OCCCN2CCCN(CCCOC(=O)c3cc(OC)c(OC)c(OC)c3)CC2)cc(OC)c1OC,100% (active)
2,O=C(c1ccc(F)cc1)C1CCN(CCn2c(=O)[nH]c3ccccc3c2=O)CC1,-1%
3,CN1CCN(C2=Nc3ccccc3Oc3ccc(Cl)cc32)CC1,163% (active)
4,CC1(C)O[C@@H]2C[C@H]3[C@@H]4CCC5=CC(=O)CC[C@]5(C)[C@@]4(F)[C@@H](O)C[C@]3(C)[C@]2(C(=O)CCl)O1,26.3%
5,CCOC(=O)C1=C(C)NC(C)=C(C(=O)OC)C1c1cccc(Cl)c1Cl (stereo unspecified),28.6%
6,CCOC(=O)C1=C[C@]2(CC)CCCN3CCc4c(n1c1ccccc41)[C@@H]32,107% (active)
7,CO[C@@]1(NC(=O)CSCC#N)C(=O)N2C(C(=O)O)=C(CSc3nnnn3C)CS[C@@H]21,20.3%
8,CN1CCCCC1CCN1c2ccccc2Sc2ccc(S(C)=O)cc21 (stereo unspecified),54.4% (active)
9,COc1cc(OC)c(C(=O)CCCN2CCCC2)c(OC)c1,82.5% (active)
10,CC(C)NCC(O)COc1ccc(CCOCC2CC2)cc1 (stereo unspecified),1%
11,CC(=O)[C@@]1(O)CC[C@H]2[C@@H]3C[C@H](C)C4=CC(=O)C=C[C@]4(C)[C@@]3(F)[C@@H](O)C[C@@]21C,10.7%
12,CC(=O)OC(C)C[N+](C)(C)C (stereo unspecified),-0.2%
13,Cc1cc2c(C(C)C)c(O)c(O)c(C=O)c2c(O)c1-c1c(C)cc2c(C(C)C)c(O)c(O)c(C=O)c2c1O,93.5% (active)
14,Nc1ccc(S(=O)(=O)Nc2ccc(Cl)nn2)cc1,-13.4%
15,Cc1scc2c1N(C(=O)CN1CCN(C)CC1)c1ccccc1NC2=O,65.1% (active)
16,CC1CC(OC(=O)C(O)c2ccccc2)CC(C)(C)N1C (stereo unspecified),23.1%
17,Cc1ccc(S(=O)(=O)NC(=O)NN2CC3CCCC3C2)cc1 (stereo unspecified),10.5%
18,COC(=O)Nc1nc2ccc(C(=O)c3cccs3)cc2[nH]1,103% (active)
